Reference: PubChem BioAssay AID2562 (National Center for Advancing Translational Sciences (NCATS), 2010)
Inconclusive results are not listed. Active and inactive are the calls of the source. Calls follow the shape of the dose curve; as a rule, active = well fitted curve in the direction sought with a large enough effect; inconclusive = small, poorly fitted or top-dose-only effect, or effect the other way, or another doubt; inactive = no such curve, though single readings can be large or run the other way.

What follows are molecules tested against Pyruvate kinase PKLR (Homo sapiens) (UniProt P30613) (assay: Secondary LDH Assay for Activators of Human Reticulocyte Pyruvate Kinase: for Probe SAR). Details: purified hPK-R, LDH-coupled NADH fluorescence kinetic; series mostly up to 58.4 µM.
Sequence of Pyruvate kinase PKLR (Homo sapiens) (P30613 whole entry, looked up): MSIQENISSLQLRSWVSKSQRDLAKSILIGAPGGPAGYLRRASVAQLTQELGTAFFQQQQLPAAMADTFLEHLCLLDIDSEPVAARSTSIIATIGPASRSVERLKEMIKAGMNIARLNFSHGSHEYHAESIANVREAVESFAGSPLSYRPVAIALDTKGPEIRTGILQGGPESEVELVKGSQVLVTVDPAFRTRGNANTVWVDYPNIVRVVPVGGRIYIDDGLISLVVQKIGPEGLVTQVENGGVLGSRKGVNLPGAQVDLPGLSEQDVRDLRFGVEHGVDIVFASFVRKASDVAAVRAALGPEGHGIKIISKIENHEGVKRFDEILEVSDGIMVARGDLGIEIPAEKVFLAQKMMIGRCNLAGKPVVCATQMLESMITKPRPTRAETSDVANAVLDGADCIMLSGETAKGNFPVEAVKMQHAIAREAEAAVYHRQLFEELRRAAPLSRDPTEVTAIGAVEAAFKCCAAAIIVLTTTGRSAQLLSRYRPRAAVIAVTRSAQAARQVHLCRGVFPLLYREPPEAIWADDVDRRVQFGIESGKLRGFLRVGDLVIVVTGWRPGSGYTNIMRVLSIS
From the text: NIH Chemical Genomics Center [NCGC] Wael M. Rabeh, Lyudmila Nedyalkova and Hee-Wan Park [Structural Genomics Consortium, 100 College St. Toronto, Ontario, Canada] NCGC Assay Overview: Human pyruvate kinase reticulocyte (hPK-R) enzyme was supplied as a highly purified (>95% pure) preparation from Structural Genomics Consortium in Toronto (Ontario, Canada) and a secondary assay was used to evaluate compounds. This assay couples the formation of pyruvate from hPK-R using lactate dehydrogenase (LDH) and NADH. The depletion of NADH is followed in a fluorescent-based kinetic assay that follows the formation of pyruvate to lactate, as catalyzed LDH. Pyruvate kinase substrates, PEP and ADP, were present in the assay at 0.1 mM and 4 mM respectively. In this kinetic assay initial rates were determined by following the fluorescence of NADH depletion.
NCGC Assay Protocol Summary: Three uL of substrate mix (final concentration, 50 mM Tris-Cl pH 8.0, 200 mM KCl, 15 mM MgCl2, 0.1 mM PEP, 4.0 mM ADP, and 0.2 mM NADH) was dispensed into black-solid 1536 well plates. 23 nL of compounds were delivered by a pin tool and 1 uL of enzyme mix (final concentrations, 10 nM hPK-R and 1 uM of LDH) was added. Plates were immediately placed in ViewLux (Perkin Elmer) and NADH fluorescence was determined at 30 second exposure intervals for between 3 and 6 minutes. Data were normalized to the uninhibited and EC100 activation using known activators such as fructose-bis-phosphate.

Potency, inactive:
Cc1ccc(NS(=O)(=O)c2ccc3c(c2)NC(=O)CO3)cc1C
O=C1c2ccccc2C(=O)N1Cc1ccccn1
O=C1c2ccccc2C(=O)N1Cc1cccnc1
Cc1ccc(NS(=O)(=O)c2ccc3c(c2)n(C)c(=O)n3C)cc1C
Cc1ccc(NS(=O)(=O)c2ccc3c(c2)N(C)CCO3)cc1C
O=C1c2ccccc2C(=O)N1Cc1ccncc1
COc1cc(F)c(S(=O)(=O)N2CCCN(S(=O)(=O)c3cccc(N)c3)CC2)c(F)c1
O=C1c2ccccc2C(=O)N1c1ncccc1O
CCNc1cccc(S(=O)(=O)N2CCN(S(=O)(=O)c3ccc4c(c3)OCCO4)CC2)c1
Nc1cc(S(=O)(=O)N2CCN(S(=O)(=O)c3ccc4c(c3)OCCO4)CC2)ccn1
Cc1ccc(NS(=O)(=O)c2ccc(Cl)cc2)cc1C
O=C1c2ccccc2C(=O)N1c1nccs1
O=C1CCc2cc(S(=O)(=O)Nc3ccncc3)ccc2N1
Cc1ccccc1NS(=O)(=O)c1ccc2c(c1)CCC(=O)N2
CC(=O)N1CCc2cc(S(=O)(=O)Nc3ccc(C)c(C)c3)ccc21
Cc1ccc(NS(=O)(=O)c2ccc3c(c2)C(Cl)(Cl)C(=O)N3)cc1C
CN(C)c1cccc(S(=O)(=O)N2CCN(S(=O)(=O)c3ccc4c(c3)OCCO4)CC2)c1
O=C1c2ccccc2C(=O)N1c1ccncc1
O=S1(=O)N=C(Oc2cccc(Cl)c2)c2ccccc21
Cc1ccccc1OC1=NS(=O)(=O)c2ccccc21
O=C1c2ccccc2C(=O)N1c1cccc(O)c1
O=C1c2ccccc2C(=O)N1c1ccc(O)cc1
Cc1ccc(OC2=NS(=O)(=O)c3ccccc32)cc1
Cc1cc2c(s1)c1cnn(Cc3ccccc3F)c(=O)c1n2C
COc1ccc(Nc2c(-c3ccc(C)o3)nc3ccccn23)cc1
CC(=O)Nc1ccc(S(=O)(=O)Nc2ccc(C)c(C)c2)cc1
Cc1ccc(NS(=O)(=O)c2ccc3c(c2)CCN(C(=O)C(F)(F)F)C3)cc1C
O=C1c2ccccc2C(=O)N1c1cnc2ccccc2c1
Cc1cc(N2C(=O)c3ccccc3C2=O)n[nH]1
COc1cccc(NS(=O)(=O)c2ccc3c(c2)CCC(=O)N3)c1
Cc1cc(N2C(=O)c3ccccc3C2=O)no1
COc1ccc(N2C(=O)c3ccccc3C2=O)cc1
Cc1ccc(-c2nc3cnccn3c2Nc2ccc(C(C)C)cc2)o1
CNc1cc2c(cc1S(=O)(=O)Nc1ccc(C)c(C)c1)CCC(=O)N2
Cc1ccc(NS(=O)(=O)c2ccc3c(c2)N(C)C(=O)CO3)cc1C
O=S1(=O)N=C(Oc2ccccc2Cl)c2ccccc21
Cc1cc(C)n2c(Nc3ccccc3)c(-c3ccc(C)o3)nc2n1
Cc1ccc(NS(=O)(=O)c2ccc3c(c2)CCC(=O)N3)cc1C
COc1ccc(NS(=O)(=O)c2ccc3c(c2)CCC(=O)N3)cc1

Potency, active:
CSc1cc2c(s1)c1cnn(Cc3cccc(O)c3)c(=O)c1n2C 0.259 µM
